{"source": "PubChem BioAssay (Tox21)", "key": {"[1]": {"assay": "cAMP Responsive Elements (CRE) small molecule antagonists, cell-based qHTS assay: qHTS cell viability counter screen (AID 2060913); also: nearly all actives have a fitted effect of over 40% in size", "in_short": "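HEK293T CRE-bla, 2,000 cells/well, 18 h preincubation; cpd in DMSO + NKH477 0.25 uM final, 3 h 37 C/5% CO2; LiveBLAzer 2 h RT, then CellTiter-Glo 30 min RT, luminescence.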"}, "[2]": {"assay": "cAMP Responsive Elements (CRE) small molecule agonists, cell-based qHTS assay: qHTS cell viability counter screen (AID 2060914); also: nearly all actives have a fitted effect of over 50% in size", "in_short": "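CRE-bla HEK293T cells in 10% dialyzed FBS medium were exposed to compounds for 3 h at 37C after 18 h plating. CellTiter-Glo was then added in the same wells, and luminescence was read after 30 min at room temperature.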"}}, "note": "Inconclusive results are not listed. A call without a number means that no potency is given here. A number with no mark means an inactive call. Calls of active or inactive are those of the source. Calls follow the shape of the dose curve; as a rule, active = well fitted cell-killing curve with a large enough effect in the repeat runs; inconclusive = weak or mixed curves, or effect the other way; inactive = flat fitted curve, though single readings scatter."}
{"smiles": "CCCCCCCCC(=O)Cl", "values": [{"measurement": "Potency", "setting": "[1]", "value": "inactive"}, {"measurement": "Potency", "setting": "[2]", "value": "inactive"}]}
{"smiles": "CCCCCCC(O)CO", "note": "(stereo not given)", "values": [{"measurement": "Potency", "setting": "[1]", "value": "inactive"}, {"measurement": "Potency", "setting": "[2]", "value": "inactive"}]}
{"smiles": "CCCOCCC", "values": [{"measurement": "Potency", "setting": "[1]", "value": "inactive"}, {"measurement": "Potency", "setting": "[2]", "value": "inactive"}]}
{"smiles": "C[C@]12C=CC(=O)C=C1CC[C@H]1[C@@H]3C[C@@H](O)[C@](O)(C(=O)CO)[C@@]3(C)C[C@H](O)[C@@]12F", "values": [{"measurement": "Potency", "setting": "[1]", "value": "inactive"}, {"measurement": "Potency", "setting": "[2]", "value": "inactive"}]}
{"smiles": "CN(C)CCC(c1ccc(Cl)cc1)c1ccccn1", "note": "(stereo not given)", "values": [{"measurement": "Potency", "setting": "[1]", "value": "inactive"}, {"measurement": "Potency", "setting": "[2]", "value": "inactive"}]}
{"smiles": "C=Cc1ccc(C)cc1", "values": [{"measurement": "Potency", "setting": "[1]", "value": "inactive"}, {"measurement": "Potency", "setting": "[2]", "value": "inactive"}]}
{"smiles": "NC(=O)c1ccccc1", "values": [{"measurement": "Potency", "setting": "[1]", "value": "inactive"}, {"measurement": "Potency", "setting": "[2]", "value": "inactive"}]}
{"smiles": "C=CC(=O)NCOCCCC", "values": [{"measurement": "Potency", "setting": "[1]", "value": "inactive"}, {"measurement": "Potency", "setting": "[2]", "value": "inactive"}]}
{"smiles": "O=C(O)CCSCCC(=O)O", "values": [{"measurement": "Potency", "setting": "[1]", "value": "inactive"}, {"measurement": "Potency", "setting": "[2]", "value": "inactive"}]}
{"smiles": "CC(C)c1ccc2c(C(C)C)cc(C(C)C)c(S(=O)(=O)O)c2c1", "values": [{"measurement": "Potency", "setting": "[1]", "value": "inactive"}, {"measurement": "Potency", "setting": "[2]", "value": "inactive"}]}
{"smiles": "Cc1cccc(C)c1NC(=O)CN1CCCCCC1", "values": [{"measurement": "Potency", "setting": "[1]", "value": "inactive"}, {"measurement": "Potency", "setting": "[2]", "value": "inactive"}]}
{"smiles": "COc1cccc(O)c1", "values": [{"measurement": "Potency", "setting": "[1]", "value": "inactive"}, {"measurement": "Potency", "setting": "[2]", "value": "inactive"}]}
{"smiles": "O=C(O)c1ccccc1", "values": [{"measurement": "Potency", "setting": "[1]", "value": "inactive"}, {"measurement": "Potency", "setting": "[2]", "value": "inactive"}]}
{"smiles": "CN1C[C@H]2c3ccccc3Oc3ccc(Cl)cc3[C@@H]2C1", "values": [{"measurement": "Potency", "setting": "[1]", "value": "inactive"}, {"measurement": "Potency", "setting": "[2]", "value": "inactive"}]}
{"smiles": "C=CCc1ccccc1OCC(O)CNC(C)C", "note": "(stereo not given)", "values": [{"measurement": "Potency", "setting": "[1]", "value": "inactive"}, {"measurement": "Potency", "setting": "[2]", "value": "inactive"}]}
{"smiles": "CC1(C)CC(N)CC(C)(C)N1", "values": [{"measurement": "Potency", "setting": "[1]", "value": "inactive"}, {"measurement": "Potency", "setting": "[2]", "value": "inactive"}]}
{"smiles": "OCCN(CCO)c1nc(N2CCCCC2)c2nc(N(CCO)CCO)nc(N3CCCCC3)c2n1", "values": [{"measurement": "Potency", "setting": "[1]", "value": "inactive"}, {"measurement": "Potency", "setting": "[2]", "value": "inactive"}]}
{"smiles": "CCC(CC)C(C)CCOC(C)=O", "note": "(stereo not given)", "values": [{"measurement": "Potency", "setting": "[1]", "value": "inactive"}, {"measurement": "Potency", "setting": "[2]", "value": "inactive"}]}
{"smiles": "C=CN1CCCC1=O", "values": [{"measurement": "Potency", "setting": "[1]", "value": "inactive"}, {"measurement": "Potency", "setting": "[2]", "value": "inactive"}]}
{"smiles": "CC(=O)C=O", "values": [{"measurement": "Potency", "setting": "[1]", "value": "inactive"}, {"measurement": "Potency", "setting": "[2]", "value": "inactive"}]}
{"smiles": "COc1ccc(-c2ccc3cc(C(=O)O)ccc3c2)cc1C12CC3CC(CC(C3)C1)C2", "values": [{"measurement": "Potency", "setting": "[1]", "value": "inactive"}, {"measurement": "Potency", "setting": "[2]", "value": "inactive"}]}
{"smiles": "CC(C)(O)C(=O)O", "values": [{"measurement": "Potency", "setting": "[1]", "value": "inactive"}, {"measurement": "Potency", "setting": "[2]", "value": "inactive"}]}
{"smiles": "CCn1nc(Cc2ccccc2)cc1C1CCN(C[C@H]2C[C@H](N(C)[C@@H](C(=O)O)C(C)C)C[C@@H]2c2cccc(F)c2)CC1", "values": [{"measurement": "Potency", "setting": "[1]", "value": "inactive"}, {"measurement": "Potency", "setting": "[2]", "value": "inactive"}]}
{"smiles": "Cc1ccc(Cl)cc1N", "values": [{"measurement": "Potency", "setting": "[1]", "value": "inactive"}, {"measurement": "Potency", "setting": "[2]", "value": "inactive"}]}
{"smiles": "COC(=O)Cc1cccc2ccccc12", "values": [{"measurement": "Potency", "setting": "[1]", "value": "inactive"}, {"measurement": "Potency", "setting": "[2]", "value": "inactive"}]}
{"smiles": "Cc1cc(O)cc(C)c1Cl", "values": [{"measurement": "Potency", "setting": "[1]", "value": "inactive"}, {"measurement": "Potency", "setting": "[2]", "value": "inactive"}]}
{"smiles": "CC(C)c1c(C(=O)Nc2ccccc2)c(-c2ccccc2)c(-c2ccc(F)cc2)n1CC[C@@H](O)C[C@@H](O)CC(=O)O", "values": [{"measurement": "Potency", "setting": "[1]", "value": "inactive"}, {"measurement": "Potency", "setting": "[2]", "value": "inactive"}]}
{"smiles": "CCCCCCCC(=O)O", "values": [{"measurement": "Potency", "setting": "[1]", "value": "inactive"}, {"measurement": "Potency", "setting": "[2]", "value": "inactive"}]}
{"smiles": "CC(=O)OC(C)(C)C", "values": [{"measurement": "Potency", "setting": "[1]", "value": "inactive"}, {"measurement": "Potency", "setting": "[2]", "value": "inactive"}]}
{"smiles": "CN(C)CC/C=C1\\c2ccccc2Sc2ccc(Cl)cc21", "values": [{"measurement": "Potency", "setting": "[1]", "value": "inactive"}, {"measurement": "Potency", "setting": "[2]", "value": "inactive"}]}
{"smiles": "CCNc1cccc(C)c1", "values": [{"measurement": "Potency", "setting": "[1]", "value": "inactive"}, {"measurement": "Potency", "setting": "[2]", "value": "inactive"}]}
{"smiles": "CC(=O)Oc1c(C)c(C)c2c(c1C)CC[C@@](C)(CCC[C@H](C)CCC[C@H](C)CCCC(C)C)O2", "values": [{"measurement": "Potency", "setting": "[1]", "value": "inactive"}, {"measurement": "Potency", "setting": "[2]", "value": "inactive"}]}
{"smiles": "Cc1ccccc1C", "values": [{"measurement": "Potency", "setting": "[1]", "value": "inactive"}, {"measurement": "Potency", "setting": "[2]", "value": "inactive"}]}
{"smiles": "COC(=O)[C@H]1[C@H]2C[C@@H]3c4[nH]c5cc(OC)ccc5c4CCN3C[C@H]2C[C@@H](OC(=O)c2cc(OC)c(OC)c(OC)c2)[C@@H]1OC", "values": [{"measurement": "Potency", "setting": "[1]", "value": "inactive"}, {"measurement": "Potency", "setting": "[2]", "value": "inactive"}]}
{"smiles": "O=C(O)c1cccc(C[C@@H]2COc3ccc(OCc4nc5cc(F)ccc5s4)cc3[C@@H]2O)c1", "values": [{"measurement": "Potency", "setting": "[1]", "value": "inactive"}, {"measurement": "Potency", "setting": "[2]", "value": "inactive"}]}
{"smiles": "CC(C)c1ccccc1N", "values": [{"measurement": "Potency", "setting": "[1]", "value": "inactive"}, {"measurement": "Potency", "setting": "[2]", "value": "inactive"}]}
{"smiles": "CCNc1ccccc1", "values": [{"measurement": "Potency", "setting": "[1]", "value": "inactive"}, {"measurement": "Potency", "setting": "[2]", "value": "inactive"}]}
{"smiles": "CC(C)[C@@H]1CC[C@@H](C)CC1=O", "values": [{"measurement": "Potency", "setting": "[1]", "value": "inactive"}, {"measurement": "Potency", "setting": "[2]", "value": "inactive"}]}
{"smiles": "CCCCCCCCCCCCSC", "values": [{"measurement": "Potency", "setting": "[1]", "value": "inactive"}, {"measurement": "Potency", "setting": "[2]", "value": "inactive"}]}
{"smiles": "O=C(O)CCCl", "values": [{"measurement": "Potency", "setting": "[1]", "value": "inactive"}, {"measurement": "Potency", "setting": "[2]", "value": "inactive"}]}
{"smiles": "CCCCCCCCCC(=O)OCC", "values": [{"measurement": "Potency", "setting": "[1]", "value": "inactive"}, {"measurement": "Potency", "setting": "[2]", "value": "inactive"}]}
{"smiles": "Nc1nc(Cl)nc2c1ncn2[C@H]1C[C@H](O)[C@@H](CO)O1", "values": [{"measurement": "Potency", "setting": "[1]", "value": "inactive"}, {"measurement": "Potency", "setting": "[2]", "value": "inactive"}]}
{"smiles": "CC(C)OCCO", "values": [{"measurement": "Potency", "setting": "[1]", "value": "inactive"}, {"measurement": "Potency", "setting": "[2]", "value": "inactive"}]}
{"smiles": "CCCCCCC1CCCC(=O)O1", "note": "(stereo not given)", "values": [{"measurement": "Potency", "setting": "[1]", "value": "inactive"}, {"measurement": "Potency", "setting": "[2]", "value": "inactive"}]}
{"smiles": "CC1(C)CC(O)CC(C)(C)N1", "values": [{"measurement": "Potency", "setting": "[1]", "value": "inactive"}, {"measurement": "Potency", "setting": "[2]", "value": "inactive"}]}
{"smiles": "O=C1C(=O)c2ccccc2C(O)=C1C1CCC(c2ccc(Cl)cc2)CC1", "note": "(stereo not given)", "values": [{"measurement": "Potency", "setting": "[1]", "value": "inactive"}, {"measurement": "Potency", "setting": "[2]", "value": "inactive"}]}
{"smiles": "CN1CCCC1", "values": [{"measurement": "Potency", "setting": "[1]", "value": "inactive"}, {"measurement": "Potency", "setting": "[2]", "value": "inactive"}]}
{"smiles": "c1ccc(CNc2ncnc3c2ncn3C2CCCCO2)cc1", "note": "(stereo not given)", "values": [{"measurement": "Potency", "setting": "[1]", "value": "inactive"}, {"measurement": "Potency", "setting": "[2]", "value": "inactive"}]}
{"smiles": "CCOC(=O)c1cccnc1", "values": [{"measurement": "Potency", "setting": "[1]", "value": "inactive"}, {"measurement": "Potency", "setting": "[2]", "value": "inactive"}]}
{"smiles": "C=CCCCCCCCCOC(C)=O", "values": [{"measurement": "Potency", "setting": "[1]", "value": "inactive"}, {"measurement": "Potency", "setting": "[2]", "value": "inactive"}]}
